According to PubChem BioAssay AID686978 (National Center for Advancing Translational Sciences (NCATS), 2013):
Hit rate of the full screen: of about 420,000 compounds, about 64,000 (15%) were called active. Not shown: some 27% with an inconclusive outcome. These entries were drawn from the full list. A number with no mark means an inactive call. Calls come from the whole dose curve; as a rule, active = well fitted inhibition curve with a large enough effect; inconclusive = small, poorly fitted or top-dose-only effect; inactive = flat fitted curve, though single readings scatter.

Experiment: qHTS for Inhibitors of human tyrosyl-DNA phosphodiesterase 1 (TDP1): qHTS in cells in absence of CPT; note: nearly all actives have a fitted effect of over 55% in size
Conditions: DT40 Tdp1-/- hTDP1 cells, no CPT, ATP luminescence, 48 h; activity change, negative = growth inhibition: at 46.2 µM (top of the series)
Outline: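 Chicken DT40 Tdp1-/- cells stably complemented with human TDP1 were seeded at 400 cells/well with DMSO in place of 20 nM camptothecin. After compound pinning, cells grew at least 48 hr at 37 °C; viability read by CellTiter-Glo luminescence.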
% is set by controls: 0 for no effect and ±100 for the full control effect; potency is the fitted concentration of half-maximal effect.

Compound | activity change, negative = growth inhibition [%] | Potency
C=CCn1c(SCC(=O)NCC2CCCO2)nc2sc(C)c(C)c2c1=O (centres undefined) | -25.5 | –
CCN(CC)c1ccc(NC(=O)C2CCC(CNc3c(N4CCCC4)c(=O)c3=O)CC2)c(C)c1 (centres undefined) | – | 14.6 µM (active)
CC(=O)c1c(C)[nH]c(=S)c(C#N)c1-c1ccc(F)cc1 | 8.94 | –
CCOC(=O)N1CCN(C(=O)C2CCN(S(C)(=O)=O)CC2)CC1 | -4.04 | –
Cc1cccc(N2C(=O)c3cccnc3C2=O)c1 | -2.8 | –
Cc1cccc(Cn2c(SCCO)nc3c2c(=O)n(C)c(=O)n3C)c1 | – | 14.6 µM (active)
CCOC(=O)/C(C#N)=C\c1c(C)cc(C)c(COC(C)=O)c1C | -11.1 | –
O=C(COC(=O)c1cccs1)Nc1ccccc1Cl | -5.92 | –
CC1CCCN(c2cc3c(cc2F)c(=O)c(S(=O)(=O)c2cccc(Cl)c2)cn3Cc2ccccc2)C1 (centres undefined) | -15 | –
CN(N)c1nc(N2CCCC2)nc(N2CCCC2)n1 | -15.5 | –
C(=Nc1ccc(/C=C/c2ccnc3ccccc23)cc1)c1cc2c3c(c1)CCCN3CCC2 | – | 11.2 µM (active)
Cc1c(NC(=O)Nc2cccc([N+](=O)[O-])c2)c(=O)n(-c2ccccc2)n1C | -13.3 | –
O=C(CS(=O)(=O)Cc1ccccc1)NCC1CCCO1 (centres undefined) | -15 | –
Cc1ccc(NC(=O)CCCNC(=O)c2ccc(Cl)cc2)cc1S(=O)(=O)N1CCOCC1 | -18.1 | –
Cc1ccc(-c2nnn(CC(=O)N(Cc3ccco3)C(C(=O)NC(C)(C)C)c3ccncc3)n2)o1 (centres undefined) | 5.93 | –
Cc1nn(C(C)(C)C)c(OC(=O)CC(C)C)c1S(=O)(=O)c1ccccc1 | -26.5 | –
Cc1cc(C)c(C#N)c(Nc2cccc(Br)c2)n1 | -1.59 | –
COCCCNC(=O)C1CCN(c2ccc(N3CCOCC3)nn2)CC1 | 0.0826 | –
C=CCNC(=S)NNc1ncnc2sc3c(c12)CC(C)(C)OC3 | – | 5.17 µM (active)
Brc1ccc2ncnc(NCc3cccnc3)c2c1 | – | 20.6 µM (active)
CCCN(CCC)c1c([N+](=O)[O-])c(=O)oc2ccccc12 | -6.56 | –
Nc1ncnc2c1ncn2C1CC(O)C(CO)O1 (centres undefined) | – | 4.61 µM (active)
Nc1ncnc2c1ncn2[C@@H]1O[C@H](C(=O)NS(=O)(=O)c2c(Cl)nc3sccn23)[C@@H](O)[C@H]1O | -0.108 | –
CC(=O)c1ccc(NC(=O)CSc2nnc(NC(=O)Nc3ccccc3)s2)cc1 | -28.6 | –
Cc1cc(C)c2c(Cn3ccnc3)cc(=O)oc2c1 | -22.5 | –

Compound | activity change, negative = growth inhibition [%] | Potency
CC(C)Sc1nc(N)nc2c1ncn2C1OC(CO)C(O)C1O (centres undefined) | -19.1 | –
Cc1ccc2c(C)c(C(=O)N(C)Cc3ccncn3)oc2c1C | 15.4 | –
COc1ccc(-n2cc(CNC3CCOCC3)c(-c3cccc(F)c3)n2)cc1 | – | 20.6 µM (active)
CN(C)S(=O)(=O)c1ccc(NC(=O)N2CCOCC2)cc1 | -20.5 | –
COc1ncc2nc(-c3ccc(Cl)cc3)c(=O)n(C)c2n1 | 1.53 | –
CC1(C)C2CC=C(/C=N/NC(=O)C3CC3)C1C2 (centres undefined) | -4.07 | –
Nc1nnc(SCC(=O)NCC(=O)Nc2ccc(F)c(F)c2F)s1 | -20.9 | –
CC1CC1C(=O)OCC(=O)c1c(N)n(C)c(=O)n(C)c1=O (centres undefined) | 8.67 | –
Cc1ccccc1NC(=O)NCc1ccco1 | 8.72 | –
CCCCOc1ccc(C(=O)NCC(=O)OCC(=O)N2CCN(S(=O)(=O)c3ccc(C)cc3C)CC2)cc1 | -16.3 | –
COC(=O)c1ccc([C@@H](O)[C@H](C)C(=O)CC(=O)OC(C)(C)C)cc1 | -16.3 | –
CCOc1ccc2nc(SC(CC)C(=O)Nc3cc(C)on3)sc2c1 (centres undefined) | – | 18.4 µM (active)
CCOC(=O)c1cc2c(=O)n3ccccc3nc2n(CC2CCCO2)c1=NC(=O)c1ccc(C(C)(C)C)cc1 (centres undefined) | -2.39 | –
CCOC(=O)c1ccc2[nH]c3c(c2c1)CCCC3NC=O (centres undefined) | -16.5 | –
Cc1ccc(CNC(=O)C2CCCN(S(C)(=O)=O)C2)cc1 (centres undefined) | -9.73 | –
C[C@@H]1CN([C@@H](C)CO)C(=O)c2cc(NC(=O)C3CC3)ccc2O[C@H]1CN(C)C | -12.9 | –
CCn1c(SCC(=O)Nc2ccc3c(c2)OCCO3)nnc1C(C)C | -12.3 | –
COc1ccc(C(=O)OCC(=O)NCC2CCCO2)cc1[N+](=O)[O-] (centres undefined) | 12.4 | –
Cc1cc(C)cc(N(C(C)C(=O)Nc2c(C)n(C)n(-c3ccccc3)c2=O)S(C)(=O)=O)c1 (centres undefined) | 0.735 | –
Clc1ccc(-c2nnc(-c3ccccc3)nc2N2CCSCC2)cc1 | – | 14.6 µM (active)
COc1ccc(N2C(=O)NC(NS(=O)(=O)c3ccc(Cl)cc3)(C(F)(F)F)C2=O)cc1 (centres undefined) | -19.7 | –
CC1(c2ccccc2)NC(=O)N(CC(=O)Nc2cc(Cl)ccc2N2CCOCC2)C1=O (centres undefined) | 3.58 | –
CCS(=O)(=O)c1ccc(O)c(NC(=O)COc2ccc(Cl)cc2)c1 | -25.9 | –
CS(=O)(=O)c1ccc(C(=O)OCC(=O)NNC(=O)COc2ccc(Cl)cc2)cc1 | -4.53 | –
